We go through 12 compounds from PubChem BioAssay (Tox21).

Assay [1] in a line: qHTS assay to identify aromatase inhibitors - cell viability counter screen (AID 743084).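 Also: cells stimulated with testosterone during compound exposure; nearly all actives have a fitted effect of over 55% in size.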 Also: potency is read from the fitted curve at half-maximal effect.
Assay [2] concerns the target Aryl hydrocarbon receptor (Homo sapiens) (UniProt P35869). Description: qHTS assay to identify small molecule that activate the aryl hydrocarbon receptor (AhR) signaling pathway (AID 743085). Also: nearly all actives have a fitted effect of over 15% in size. Also: potency is read from the fitted curve at half-maximal effect.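 As to activation: HG2L7.5c1 human HepG2 liver cells with stably integrated DRE-driven firefly reporter; series mostly up to about 70 µM.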 A digest of the protocol: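 Measured in HG2L7.5c1 cells: CellTiter-Fluor signal (30 min incubation, 37C) for viability, then luciferase luminescence (30 min, room temperature). Compound contact time was 24 h at 37C, following a 5 h pre-incubation.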
(In general: In qHTS, concentration-response curves come from the screen itself.)

A short description of assay [3]: qHTS assay to identify small molecule that activate the aryl hydrocarbon receptor (AhR) signaling pathway - cell viability counter screen (AID 743086). Also: nearly all actives have a fitted effect of over 45% in size. Also: potency is read from the fitted curve at half-maximal effect. An outline of the steps:
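HepG2-AhR-luc (HG2L7.5c1) cells, 4000/well, were preincubated 5 h at 37C, exposed to compound in qHTS format for 24 hr at 37C, then given CellTiter-Fluor for 30 min; viability was read as fluorescence in the reporter wells.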

For assay [4], the target named is Peroxisome proliferator-activated receptor gamma (Homo sapiens) (UniProt P37231). Put plainly: qHTS assay to identify small molecule agonists of the peroxisome proliferator-activated receptor gamma (PPARg) signaling pathway (AID 743094; active = well fitted activation curve with a large enough effect in the signal ratio in the repeat runs, not every such curve was filed as active; the % refers to the signal ratio). A digest of the protocol: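 Agonism was assessed in a beta-lactamase reporter system, HEK293H cells with a stably integrated UAS-bla construct under PPARg control; the 17 h treatment at 37C preceded a 1 h room-temperature FRET substrate read.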

A short description of assay [5]: qHTS assay for small molecule agonists of the antioxidant response element (ARE) signaling pathway - cell viability counter screen (AID 743203; calls by dose curve; also: nearly all actives have a fitted effect of over 55% in size; also: potency is read from the fitted curve at half-maximal effect). An outline of the steps:
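ATP content via CellTiter-Glo luminescence served as the viability measure. Cells: ARE-bla HepG2, 2,000 per well. Exposure: 16 hrs, 37C/5% CO2.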

Assay [6] can be described thus: qHTS assay for small molecule activators of the heat shock response signaling pathway - cell viability counter screen (AID 743209). Also: nearly all actives have a fitted effect of over 50% in size. An outline of the steps:
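Compounds dissolved in DMSO were added to overnight-plated HSE-bla HeLa cells and left 5 h at 37 C. Cell viability was quantified by luminescence using CellTiter-Glo.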

A short description of assay [7]: qHTS assay to identify small molecule agonists of the peroxisome proliferator-activated receptor delta (PPARd) signaling pathway - cell viability counter screen (AID 743211). Also: nearly all actives have a fitted effect of over 55% in size. Also: potency is read from the fitted curve at half-maximal effect. A digest of the protocol: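 Following 5 h plating at 37 C and 5% CO2, PPARd UAS-bla HEK293H cells took up test compounds for 17 h. Viability was quantified by luminescence 30 min after CellTiter-Glo addition at room temperature.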

A short description of assay [8]: qHTS assay to identify small molecule antagonists of the peroxisome proliferator-activated receptor delta (PPARd) signaling pathway - cell viability counter screen (AID 743213). Also: nearly all actives have a fitted effect of over 50% in size. A digest of the protocol:
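Luminescence from CellTiter-Glo, added after the bla read and incubated 30 min at room temperature, gives viability of HEK293H PPARd-bla cells exposed to compounds for 17 h at 37 C with 300 nM L165041.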

In assay [9] the target is Peroxisome proliferator-activated receptor delta (Homo sapiens) (UniProt Q03181). Description: qHTS assay to identify small molecule antagonists of the peroxisome proliferator-activated receptor delta (PPARd) signaling pathway (AID 743215; active = well fitted inhibition curve with a large enough effect in the signal ratio in the repeat runs, not every such curve was filed as active; the % refers to the signal ratio;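 also: cells stimulated with agonist L165041 at 300 nM final during compound exposure; series mostly up to about 62 µM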). An outline of the steps:
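Here, a reporter line (HEK293H, beta-lactamase under a UAS) measures PPARd signaling. Compounds are tested against agonist L165041 at 300 nM final concentration over 17 h at 37 C, with fluorescence read after substrate.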

Assay [10] in a line: qHTS assay to identify small molecule agonists of the farnesoid-X-receptor (FXR) signaling pathway - cell viability counter screen (AID 743218). Also: nearly all actives have a fitted effect of over 45% in size. Also: potency is read from the fitted curve at half-maximal effect. An outline of the steps:
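Quantitative HTS counter screen measuring ATP-based viability via CellTiter-Glo luminescence in HEK 293T cells carrying a UAS-driven beta-lactamase reporter, after 16 h compound exposure at 37 C.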

The nature of assay [11]: qHTS assay to identify small molecule antagonists of the farnesoid-X-receptor (FXR) signaling pathway - cell viability counter screen (AID 743221; active = well fitted cell-killing curve with a large enough effect in the repeat runs, not every such curve was filed as active; also: nearly all actives have a fitted effect of over 50% in size). An outline of the steps:
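Compound effects on cell number were measured as CellTiter-Glo luminescence in HEK 293T cells expressing FXR-UAS-bla, after 16 h at 37 C with 50 uM CDCA (final).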

Assay [12] has as its target Vitamin D3 receptor (Homo sapiens) (UniProt P11473). Description: qHTS assay to identify small molecule agonists of the vitamin D receptor (VDR) signaling pathway (AID 743222; calls by dose curve). A digest of the protocol: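 Tox21 cell reporter format: VDR-bla line, 16 h compound exposure in 5% CO2 at 37C, then fluorescence intensity after 2 h with LiveBLAzer B/G FRET substrate.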
Assay [13] shares this target. Description: qHTS assay to identify small molecule antagonists of the vitamin D receptor (VDR) signaling pathway (AID 743223; active = well fitted inhibition curve with a large enough effect in the signal ratio in the repeat runs, not every such curve was filed as active; the % refers to the signal ratio). A digest of the protocol:
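Beta-lactamase activity in VDR-bla cells is measured by FRET substrate fluorescence (2 h, room temperature) after cells spend 16 h at 37C with test compound and 3 nM final 1alpha,25-dihydroxyvitamin D3.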

Assay [14] can be described thus: qHTS assay to identify small molecule antagonists of the peroxisome proliferator-activated receptor gamma (PPARg) signaling pathway - cell viability counter screen (AID 743194). Also: nearly all actives have a fitted effect of over 55% in size. Also: potency is read from the fitted curve at half-maximal effect. As to conditions: Potency: co-treated with 50 nM rosiglitazone. An outline of the steps: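 PPARg-UAS-bla HEK293H cells were plated, rested 5 h at 37 C, then treated with compounds plus rosiglitazone (50 nM final) for 17 h at 37 C; viability was then read by CellTiter-Glo luminescence after 30 min at room temperature.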

Assay [15] is described as follows: qHTS assay for small molecule activators of the heat shock response signaling pathway (AID 743210; active = well fitted activation curve with a large enough effect in the signal ratio in the repeat runs, with a control signal flat, not every such curve was filed as active; the % refers to the signal ratio;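 also: HeLa cells with beta-lactamase reporter driven by heat shock elements; series mostly up to about 63 µM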). An outline of the steps:
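Activation of heat shock element-controlled beta-lactamase expression is measured in HeLa cells by LiveBLAzer FRET fluorescence, with compound exposure lasting 5 h at 37 C and substrate loading 2.5 h at room temperature.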

Assay [16] deals with Peroxisome proliferator-activated receptor gamma (Homo sapiens) (UniProt P37231). Put plainly: qHTS assay to identify small molecule antagonists of the peroxisome proliferator-activated receptor gamma (PPARg) signaling pathway (AID 743191; calls by dose curve; also: nearly all actives have a fitted effect of over 30% in size; also: potency is read from the fitted curve at half-maximal effect). An outline of the steps:
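GeneBLAzer PPARg UAS-bla HEK293H cells carrying a UAS-driven beta-lactamase reporter were plated at 3000 cells/well, preincubated 5 h at 37C, then given compound for 17 h at 37C; LiveBLAzer B/G FRET substrate was read after 1 h at room temperature.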

The target of assay [17] is Peroxisome proliferator-activated receptor delta (Homo sapiens) (UniProt Q03181). Put plainly: qHTS assay to identify small molecule agonists of the peroxisome proliferator-activated receptor delta (PPARd) signaling pathway (AID 743212; calls by dose curve). A digest of the protocol:
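Cells expressing a UAS-driven beta-lactamase reporter (PPARd-bla HEK293H) were given test compounds after a 5 h settle and kept at 37 C. Reporter activity was then measured as FRET fluorescence using LiveBLAzer B/G substrate.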

The target of assay [18] is Bile acid receptor (Homo sapiens) (UniProt Q96RI1). Description: qHTS assay to identify small molecule antagonists of the farnesoid-X-receptor (FXR) signaling pathway (AID 743217; active = well fitted inhibition curve with a large enough effect in the signal ratio in the repeat runs, not every such curve was filed as active; the % refers to the signal ratio). An outline of the steps: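 Test compounds are pin-transferred onto FXR-bla HEK 293T cells, then chenodeoxycholic acid is added at 50 uM final. After 16 h at 37 °C, LiveBLAzer B/G substrate is applied for 2 h at room temperature and fluorescence read.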

For assay [19] the target is unchanged. Description: qHTS assay to identify small molecule agonists of the farnesoid-X-receptor (FXR) signaling pathway (AID 743220; active = well fitted activation curve with a large enough effect in the signal ratio in the repeat runs, not every such curve was filed as active; the % refers to the signal ratio). An outline of the steps: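 FXR-UAS-bla HEK 293T cells carrying a UAS-driven beta-lactamase reporter were plated for 5 h at 37C/5% CO2, then exposed to DMSO-dissolved Tox21 10K compounds for 16 h at 37C. A LiveBLAzer B/G FRET substrate was loaded for 2 h at room temperature before fluorescence reading.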

A short description of assay [20]: qHTS assay for small molecule agonists of the antioxidant response element (ARE) signaling pathway (AID 743202; active = well fitted activation curve with a large enough effect in the signal ratio in the repeat runs, not every such curve was filed as active; the % refers to the signal ratio; also: potency is read from the fitted curve at half-maximal effect). An outline of the steps:
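Steps: seed ARE-bla HepG2 cells (2,000/well); incubate 5 h at 37 C; add compounds by pin tool; incubate 16 h at 37 C; add FRET substrate; read fluorescence after 2 h at RT.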

Where “and” joins values, the source holds several entries; their conditions need not be identical. Equal values may be shown once. Records with an inconclusive call do not appear. A structure can be active in one record and inactive in another. Calls of active or inactive are those of the source. Unless noted, calls follow the shape of the dose curve; as a rule, active = well fitted curve in the direction sought with a large enough effect in the repeat runs; inconclusive = weak or mixed curves; inactive = no such curve, though single readings can be large; an effect the other way counts as inactive or inconclusive.

Sequence of Vitamin D3 receptor (Homo sapiens) (P11473 whole entry, looked up): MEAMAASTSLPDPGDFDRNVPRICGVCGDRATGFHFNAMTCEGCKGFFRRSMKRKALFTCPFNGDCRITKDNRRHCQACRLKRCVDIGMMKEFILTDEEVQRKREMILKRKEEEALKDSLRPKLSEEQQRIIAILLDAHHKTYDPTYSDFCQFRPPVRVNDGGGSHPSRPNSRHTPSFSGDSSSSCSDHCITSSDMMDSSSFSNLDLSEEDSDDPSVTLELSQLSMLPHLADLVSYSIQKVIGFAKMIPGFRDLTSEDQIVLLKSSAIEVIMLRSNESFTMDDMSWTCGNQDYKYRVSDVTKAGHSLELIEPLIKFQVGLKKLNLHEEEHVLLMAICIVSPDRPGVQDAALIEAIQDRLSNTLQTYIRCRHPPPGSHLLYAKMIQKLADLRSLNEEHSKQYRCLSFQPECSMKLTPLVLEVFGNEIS
Sequence of Peroxisome proliferator-activated receptor delta (Homo sapiens) (Q03181 whole entry, looked up): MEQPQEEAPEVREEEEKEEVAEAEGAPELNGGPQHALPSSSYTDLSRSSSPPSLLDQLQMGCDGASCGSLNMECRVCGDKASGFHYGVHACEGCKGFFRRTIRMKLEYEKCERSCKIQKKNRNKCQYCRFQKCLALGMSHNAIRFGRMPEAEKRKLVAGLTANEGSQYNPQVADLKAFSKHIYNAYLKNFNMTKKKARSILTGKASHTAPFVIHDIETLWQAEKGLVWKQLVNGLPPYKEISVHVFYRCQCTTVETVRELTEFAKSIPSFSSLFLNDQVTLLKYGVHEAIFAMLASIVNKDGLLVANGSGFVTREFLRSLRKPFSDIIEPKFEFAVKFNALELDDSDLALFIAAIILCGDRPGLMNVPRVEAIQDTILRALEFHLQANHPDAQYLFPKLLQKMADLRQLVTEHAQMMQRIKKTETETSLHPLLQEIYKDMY
Sequence of Aryl hydrocarbon receptor (Homo sapiens) (P35869 whole entry, looked up): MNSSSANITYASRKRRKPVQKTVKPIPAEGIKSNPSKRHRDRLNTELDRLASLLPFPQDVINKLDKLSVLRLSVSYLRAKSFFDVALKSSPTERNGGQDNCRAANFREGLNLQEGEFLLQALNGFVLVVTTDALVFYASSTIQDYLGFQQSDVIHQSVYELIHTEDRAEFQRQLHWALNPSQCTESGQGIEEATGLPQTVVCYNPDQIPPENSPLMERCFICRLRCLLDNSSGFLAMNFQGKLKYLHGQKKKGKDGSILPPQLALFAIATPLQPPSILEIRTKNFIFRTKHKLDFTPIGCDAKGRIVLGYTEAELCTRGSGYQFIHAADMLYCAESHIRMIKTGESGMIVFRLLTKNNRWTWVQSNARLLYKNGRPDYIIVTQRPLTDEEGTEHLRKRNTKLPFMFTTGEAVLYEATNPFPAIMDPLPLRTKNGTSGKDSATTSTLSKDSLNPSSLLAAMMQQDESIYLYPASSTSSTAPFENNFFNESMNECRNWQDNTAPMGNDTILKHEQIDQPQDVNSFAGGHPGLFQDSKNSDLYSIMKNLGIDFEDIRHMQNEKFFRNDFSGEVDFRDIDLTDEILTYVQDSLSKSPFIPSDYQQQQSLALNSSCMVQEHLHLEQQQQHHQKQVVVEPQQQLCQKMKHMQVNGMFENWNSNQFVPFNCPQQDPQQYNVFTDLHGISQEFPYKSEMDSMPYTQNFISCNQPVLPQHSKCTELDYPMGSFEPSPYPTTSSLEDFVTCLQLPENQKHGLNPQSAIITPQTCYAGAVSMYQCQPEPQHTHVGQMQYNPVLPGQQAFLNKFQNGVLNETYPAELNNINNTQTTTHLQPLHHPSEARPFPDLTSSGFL
Sequence of Bile acid receptor (Homo sapiens) (Q96RI1 whole entry, looked up): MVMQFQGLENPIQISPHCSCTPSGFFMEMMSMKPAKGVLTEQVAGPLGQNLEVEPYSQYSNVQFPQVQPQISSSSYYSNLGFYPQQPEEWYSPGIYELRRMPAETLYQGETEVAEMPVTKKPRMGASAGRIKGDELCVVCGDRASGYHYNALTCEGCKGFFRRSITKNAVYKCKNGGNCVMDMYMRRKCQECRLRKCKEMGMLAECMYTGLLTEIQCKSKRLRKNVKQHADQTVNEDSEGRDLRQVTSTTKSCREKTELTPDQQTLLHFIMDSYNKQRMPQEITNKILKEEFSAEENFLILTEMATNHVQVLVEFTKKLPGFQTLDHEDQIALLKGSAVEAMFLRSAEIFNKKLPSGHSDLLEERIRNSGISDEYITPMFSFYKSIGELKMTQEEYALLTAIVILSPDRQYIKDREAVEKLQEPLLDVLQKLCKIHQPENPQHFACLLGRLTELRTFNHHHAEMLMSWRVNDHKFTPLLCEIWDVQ
Sequence of Peroxisome proliferator-activated receptor gamma (Homo sapiens) (P37231 whole entry, looked up): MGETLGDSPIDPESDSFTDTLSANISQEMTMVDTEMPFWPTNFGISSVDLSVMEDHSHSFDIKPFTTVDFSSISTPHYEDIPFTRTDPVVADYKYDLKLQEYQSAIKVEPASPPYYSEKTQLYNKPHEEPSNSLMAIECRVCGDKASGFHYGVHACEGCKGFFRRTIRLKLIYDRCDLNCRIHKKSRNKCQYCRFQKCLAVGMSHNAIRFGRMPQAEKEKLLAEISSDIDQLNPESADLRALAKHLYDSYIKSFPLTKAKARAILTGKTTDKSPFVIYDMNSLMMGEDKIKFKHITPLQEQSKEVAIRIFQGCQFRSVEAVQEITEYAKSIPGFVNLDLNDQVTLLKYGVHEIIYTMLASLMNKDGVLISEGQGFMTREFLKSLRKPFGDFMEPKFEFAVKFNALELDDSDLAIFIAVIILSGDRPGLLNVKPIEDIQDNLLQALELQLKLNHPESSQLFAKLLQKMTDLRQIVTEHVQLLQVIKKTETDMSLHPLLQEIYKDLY

For `O=C(NC(=O)c1c(F)cccc1F)Nc1ccc(OC(F)(F)C(F)OC(F)(F)F)c(Cl)c1` (stereo unspecified), the Potency result in assay [1], in [2], in [3], in [4], in assay [5] and in [6] was “inactive” each time. Besides, the Potency entry in assay [7], in [8], in assay [9], in assay [10] and in assay [11] was “inactive” each time. Also, the call in assay [12] and in assay [13] was inactive.

As to `O=C(NC(=O)c1c(F)cccc1F)Nc1cc(Cl)c(Oc2ncc(C(F)(F)F)cc2Cl)c(Cl)c1`, the Potency result in [1], in assay [2], in assay [3], in [14], in assay [6] and in assay [8] was “inactive” throughout. The Potency entry in [9] is “inactive”. Further, the Potency in assay [10] was 37.3 µM (active).

With `O=C1c2ccccc2C(=O)C1C(=O)C(c1ccccc1)c1ccccc1`, the Potency entry in assay [1], in assay [3], in [4], in assay [5], in [6] and in assay [8] was “inactive” throughout. Besides, the Potency result in assay [11] was “inactive”. The Potency in assay [2] is 29.8 µM (active). For the same compound, the compound was called inactive in assay [15].

`CC1(C)CCC(Cc2ccc(Cl)cc2)C1(O)Cn1cncn1` (stereo unspecified): the Potency entry in [1], in assay [2], in assay [3], in assay [6], in assay [7] and in [8] was “inactive” throughout. Besides, the Potency result in assay [9], in assay [18], in [10] and in assay [11] was “inactive” in each case. Also, in assay [16], the Potency is 49 µM (active). In addition, the compound was called inactive in assay [15], in [17], in [19], in assay [12] and in assay [13].

For `CC[C@H]1C[C@H]2[C@@H]3CCC4=CC(=O)CC[C@@H]4[C@H]3CC[C@]2(C)[C@H]1O`, the Potency result in assay [1], in [2], in assay [3], in [4], in assay [5] and in assay [6] was “inactive” throughout. The Potency entry in [8], in assay [10] and in assay [11] was “inactive” each time. Besides, the Potency in assay [20] is 29.8 µM (active). Further, the outcome in assay [15], in assay [17] and in [13] was inactive.

`O=C(O)CC(Cl)C(=O)O` (stereo unspecified): the Potency entry in assay [1], in assay [2], in assay [3], in assay [6], in assay [7] and in assay [8] was “inactive” each time. Also, the Potency entry in assay [9], in [18], in assay [10] and in assay [11] was “inactive” each time. The Potency in [20] was 2.76 µM (active). The call in assay [15], in assay [17] and in assay [19] was inactive.

With `CC(C)(C)c1cc([N+](=O)[O-])cc([N+](=O)[O-])c1O`, the results for the Potency in assay [1], in [3] and in assay [14] were 17.2 µM (active), 27.2 µM (active) and 0.435 µM (active), respectively. Also, the Potency result in assay [2], in assay [8] and in assay [10] was “inactive” throughout.

As for `CCOc1nc(F)cc2nc(S(=O)(=O)Nc3c(Cl)cccc3Cl)nn12`, the Potency entry in [1], in [2], in assay [3], in assay [16], in [14] and in assay [20] was “inactive” in each case. Further, the Potency entry in [5], in assay [6], in assay [7], in assay [8], in [18] and in [10] was “inactive” throughout. The Potency result in assay [11] was “inactive”. The compound was called inactive in [15], in assay [17] and in [19].

For `CC(C)N(CCC(C(N)=O)(c1ccccc1)c1ccccn1)C(C)C` (stereo unspecified), the Potency result in assay [1], in [2], in assay [3], in assay [14], in assay [20] and in assay [5] was “inactive” each time. The Potency entry in assay [6], in assay [7], in assay [8], in assay [9], in assay [10] and in assay [11] was “inactive” throughout. For the same compound, the result in assay [15], in assay [17] and in assay [13] was inactive.

Take `C(=NC1CCCCC1)=NC1CCCCC1`: the Potency result in [1], in assay [2], in [3], in [6], in assay [8] and in assay [11] was “inactive” throughout. Besides, the Potency in assay [5] was 3.08 µM (active) and 3.06 µM (active); in [7] it was “inactive and 21.9 µM (active)”; in assay [10], 11 µM (active). In addition, the compound was called inactive in assay [15], in [17], in assay [19], in assay [12] and in assay [13].

Take `CC/C(=N\OC/C=C/Cl)C1=C(O)CC(C2CCOCC2)CC1=O` (stereo unspecified): the Potency entry in assay [1], in assay [2], in assay [3], in assay [4], in assay [20] and in [5] was “inactive” throughout. Moreover, the Potency entry in assay [6], in assay [7], in [8], in assay [9], in assay [10] and in assay [11] was “inactive” in each case. Moreover, the call in [15] and in assay [12] was inactive.

For `COP(=O)(OC)O/C(=C/Cl)c1cc(Cl)c(Cl)cc1Cl`, the Potency result in assay [1], in assay [2], in assay [3], in assay [5], in [6] and in assay [8] was “inactive” in each case. For the same compound, the Potency result in assay [18], in assay [10] and in assay [11] was “inactive” each time. Besides, the Potency in assay [20] was 5.75 µM (active). In addition, the compound was classed as inactive in assay [15], in assay [17] and in assay [19].
